From PubChem BioAssay (NCI) come the findings set out here.

This is part of a sample that, as a whole, favours compounds with a hit. Of some 83,000 tested, about 20% had one in any assay.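 Compound tested at a single concentration for 48 hours in 96-well plates; a percent growth value below 10 was scored as active.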 A number with no mark means an inactive call. Activity calls are given as the source filed them.

Test in all cases: NCI-60 one-dose screen, 48 h (100 = growth as untreated, 0 = no growth, -100 = all killed)
For one test, the system named is SK-MEL-2 melanoma. The following applies: 10 µM unless noted.
The next test relates to EKVX NSCLC. The following applies: 10 µM unless noted.
Another test concerns SN12C renal. The following applies: 10 µM unless noted.
The test system of a further test is UO-31 renal. The conditions noted are these: 10 µM unless noted.
A further test concerns TK-10 renal. The conditions noted are these: 10 µM unless noted.
The next test relates to ACHN renal. The following applies: 10 µM unless noted.
Another test has as its system CAKI-1 renal. The following applies: 10 µM unless noted.
Another test deals with A498 renal. The following applies: 10 µM unless noted.
The subject of the next test is MOLT-4 leukemia. The following applies: 10 µM unless noted.
Another test concerns SR leukemia. The following applies: 10 µM unless noted.
In a further test the test system is RPMI-8226 leukemia. The following applies: 10 µM.
Another test deals with OVCAR-8 ovarian. The following applies: 10 µM unless noted.
For a further test, the system named is OVCAR-5 ovarian. The following applies: 10 µM unless noted.
The subject of the next test is SK-OV-3 ovarian. The conditions noted are these: 10 µM.
The next test relates to IGROV1 ovarian. The conditions noted are these: 10 µM unless noted.
The next test concerns OVCAR-3 ovarian. The following applies: 10 µM unless noted.
A further test concerns HS 578T breast. The conditions noted are these: 10 µM unless noted.
A further test deals with NCI/ADR-RES ovarian. The following applies: 10 µM unless noted.
The subject of a further test is CCRF-CEM leukemia. The following applies: 10 µM unless noted.
Another test deals with OVCAR-4 ovarian. The conditions noted are these: 10 µM unless noted.

As for `O=C(CCc1nnc2sc(/C=C\c3ccccc3)nn12)c1nc2ccccc2[nH]1`, the growth with SK-MEL-2 melanoma is 98.1%; in the test with EKVX NSCLC, 88.6%; in the test on SN12C renal it was 91.9%; with UO-31 renal, 70.4%; with TK-10 renal, 113%; in the test with ACHN renal, 99.5%. The growth with CAKI-1 renal was 93.4%; with A498 renal, 65.2%; in the test with MOLT-4 leukemia it was 62.8%; in the test with SR leukemia, 63.5%; in the test with RPMI-8226 leukemia, 72%; in the test with OVCAR-8 ovarian, 92.7%. In addition, the growth in the test with OVCAR-5 ovarian is 116%; in the test with SK-OV-3 ovarian it was 97.2%; in the test on IGROV1 ovarian it was 96%; in the test on OVCAR-3 ovarian, 115%; with HS 578T breast, 83.1%; in the test on NCI/ADR-RES ovarian, 89.5%.
Take `O=C(c1ccccc1)C(Br)C(Br)c1cccc([N+](=O)[O-])c1` (centres undefined): the growth with SK-MEL-2 melanoma is 69.8%; with EKVX NSCLC it was 101%; in the test on SN12C renal, 67.1%; in the test on UO-31 renal, -74.8% (active); in the test on TK-10 renal it was -25.4% (active); in the test on ACHN renal, -87.9% (active). Also, the growth with CAKI-1 renal is -25.5% (active); in the test on A498 renal, 48.2%; in the test with CCRF-CEM leukemia it was -15.7% (active); in the test on SR leukemia, -33.3% (active); in the test with RPMI-8226 leukemia, -19.4% (active); with OVCAR-8 ovarian, 18.6%. Also, the growth was 73.9% in the test on OVCAR-5 ovarian; 29.3% in the test on OVCAR-4 ovarian; -29.7% (active) in the test on IGROV1 ovarian; -23.4% (active) in the test on OVCAR-3 ovarian; 91.9% in the test with HS 578T breast; 51.4% with NCI/ADR-RES ovarian.
On to `O=c1ccc2ccccc2o1`, for which the growth is 101% with SK-MEL-2 melanoma; 109% in the test with EKVX NSCLC; 109% in the test with SN12C renal; 89.9% with UO-31 renal; 98.3% in the test on TK-10 renal; 93.8% with ACHN renal. For the same compound, the growth in the test with CAKI-1 renal was 89.7%; with A498 renal it was 96.4%; in the test on CCRF-CEM leukemia, 87.4%; with OVCAR-8 ovarian, 105%; with OVCAR-5 ovarian, 104%; with SK-OV-3 ovarian, 111%. Besides, the growth with IGROV1 ovarian was 111%; in the test with OVCAR-3 ovarian, 111%; with HS 578T breast, 105%; in the test with NCI/ADR-RES ovarian it was 105%.
For the compound `COc1cc(/C=C/C(=O)C(=Cc2ccc(F)c(F)c2)C(=O)/C=C/c2ccc(O)c(OC)c2)ccc1O`, the growth with SK-MEL-2 melanoma is 6.91% (active); in the test on EKVX NSCLC, 72.1%; in the test on SN12C renal it was 31.2%; in the test on UO-31 renal it was 53.2%; with TK-10 renal, 35.5%; in the test with ACHN renal, 27.3%. Moreover, the growth with CAKI-1 renal was 95.6%; in the test with A498 renal it was 116%; in the test on RPMI-8226 leukemia it was 19.9%; in the test on OVCAR-8 ovarian, 11.1%; in the test with OVCAR-5 ovarian it was 115%; with OVCAR-4 ovarian it was 39.3%. Besides, the growth is 94.4% in the test with SK-OV-3 ovarian; 5.44% (active) in the test with IGROV1 ovarian; -11.9% (active) in the test with OVCAR-3 ovarian; 38.4% in the test with HS 578T breast; 57.6% with NCI/ADR-RES ovarian.
Turning to `COC(=O)C1C2CC3c4[nH]c5cc(OC)ccc5c4CCN3CC2CC(OC2CCCCO2)C1OC` (centres undefined), the growth with SK-MEL-2 melanoma is 106%; in the test with EKVX NSCLC it was 101%; in the test on SN12C renal it was 108%; with UO-31 renal it was 92.8%; in the test on TK-10 renal, 104%; in the test with ACHN renal, 99.6%. Further, the growth in the test on CAKI-1 renal was 83.2%; in the test with A498 renal, 82.8%; with MOLT-4 leukemia it was 99.2%; in the test on SR leukemia it was 88.5%; with RPMI-8226 leukemia, 87.5%; with OVCAR-8 ovarian it was 96.2%. The growth in the test with OVCAR-5 ovarian was 105%; in the test on OVCAR-4 ovarian it was 93.6%; in the test on SK-OV-3 ovarian it was 101%; in the test with IGROV1 ovarian, 114%; with OVCAR-3 ovarian, 107%; with HS 578T breast, 96.2%. Also, the growth in the test on NCI/ADR-RES ovarian was 95.4%.
As to `Nc1nc(N)c(C=Nc2ccc(Br)cc2)c(Nc2ccc(Br)cc2)n1`, the growth in the test with SK-MEL-2 melanoma was 108%; in the test with EKVX NSCLC, 86.4%; in the test with SN12C renal, 99.2%; in the test on UO-31 renal, 75.2%; with TK-10 renal it was 127%; with ACHN renal, 73.3%. For the same compound, the growth in the test with CAKI-1 renal is 69.2%; in the test on A498 renal it was 83.1%; with MOLT-4 leukemia, 64.7%; with SR leukemia it was 64.2%; in the test on RPMI-8226 leukemia, 113%; with OVCAR-8 ovarian, 87.3%. Also, the growth with OVCAR-5 ovarian is 79.3%; with OVCAR-4 ovarian, 107%; in the test on SK-OV-3 ovarian, 104%; with IGROV1 ovarian it was 86.3%; in the test with OVCAR-3 ovarian, 149%; in the test with HS 578T breast, 80.8%. The growth in the test on NCI/ADR-RES ovarian is 77.6%.
As for `Cc1cc(O)cc2c1[C@H]1CC[C@]3(C)[C@@H](O)CC[C@H]3[C@@H]1C=C2`, the growth in the test with SK-MEL-2 melanoma was 86.4%; in the test on EKVX NSCLC, 105%; in the test on SN12C renal, 98.5%; in the test with UO-31 renal, 98.4%; in the test on TK-10 renal, 102%; in the test with ACHN renal, 96.7%. For the same compound, the growth with CAKI-1 renal is 108%; in the test on A498 renal, 118%; with CCRF-CEM leukemia, 69.4%; in the test with MOLT-4 leukemia it was 79%; with RPMI-8226 leukemia, 80.8%; in the test with OVCAR-8 ovarian, 95.3%. The growth is 114% in the test with OVCAR-5 ovarian; 110% with OVCAR-4 ovarian; 115% with SK-OV-3 ovarian; 74.4% with IGROV1 ovarian; 108% in the test on OVCAR-3 ovarian; 86.5% in the test with HS 578T breast. In addition, the growth with NCI/ADR-RES ovarian was 53.2%.
As for `O=C(CCc1nnc2sc(-c3ccccc3)nn12)c1nc2ccccc2[nH]1`, the growth is 104% with SK-MEL-2 melanoma; 99.5% in the test with EKVX NSCLC; 86.6% in the test on SN12C renal; 77.5% in the test with UO-31 renal; 108% in the test on TK-10 renal; 101% in the test on ACHN renal. The growth in the test on CAKI-1 renal is 103%; with A498 renal it was 80.4%; with MOLT-4 leukemia, 78.4%; with SR leukemia, 69.6%; in the test on RPMI-8226 leukemia, 83%; with OVCAR-8 ovarian, 97.2%. In addition, the growth was 116% in the test on OVCAR-5 ovarian; 98.7% with OVCAR-4 ovarian; 107% in the test with SK-OV-3 ovarian; 96.8% with IGROV1 ovarian; 116% with OVCAR-3 ovarian; 102% in the test with HS 578T breast.
